# From ChEMBL document CHEMBL3988442, “University of Dundee, Small-Polar-MMV Screening Library” (2021)
# About 13,000 (27%) of roughly 48,000 compounds showed an effect of 50% or more. This is one part of the list.
# Tested on: Wolbachia pipientis
# Assay: Anti-Wolbachia Cell-Based Screen
# Assay type: functional
# Set-up: scale not given: in the data most compounds retested in dose-response had high values
# Conditions: 5 µM
row,Structure (SMILES),Percent Effect
1,CC(C)n1nc(CN(C)C)c2c1CN(C(=O)CC1CC1)CC2.O=C(O)C(F)(F)F,-12.31%
2,CC(C)c1nccn1-c1nccnc1C1CCCN1Cc1ccccc1 (stereo unspecified),124.1%
3,O=C([C@@H]1CCS(=O)(=O)[C@@H]2CN(c3ncccn3)C[C@@H]21)N1CCOCC1,104.7%
4,CCn1cnnc1C1CCN(C(=O)c2ccc3ccccc3n2)CC1,136.7%
5,CCS(=O)(=O)CCn1ccc(NC(=O)CCc2cccc(C)c2)n1,-1.723%
6,O=C(O)C(F)(F)F.O=C(c1ccccc1)N1CCC[C@]2(C[C@@H](OCc3ccncc3)CO2)C1,6.805%
7,CC(C)c1n[nH]c(C2CN(C(=O)Cn3ccccc3=O)CCO2)n1 (stereo unspecified),111.9%
8,NC(=O)N1CCCC1COC(=O)c1cc(F)ccc1F (stereo unspecified),-4.772%
9,Fc1ccc2c(c1)C1(CCNCC1)CC2OCC1CC1 (stereo unspecified),-8.217%
10,CN(CCCc1ccccc1)Cc1nc2c(cnn2C)c(=O)[nH]1,-1.148%
11,Cn1cc(C2CC(=O)NC23CCN(c2ncc(F)cn2)CC3)cn1 (stereo unspecified),-28.26%
12,O=C(c1ccc[nH]1)N1C[C@H](OCc2cccnc2)[C@H]2COC[C@H]21,-9.205%
13,O=C(c1ccccn1)N1C[C@@H]2CC[C@H](C1)N(C(=O)Cc1cccs1)C2,-18.37%
14,COc1ccc2c(c1)CCCN2C(=O)CN1CCOC(C)C1 (stereo unspecified),-7.941%
15,Cc1ccc(CNCC2CCCN2c2cccnn2)s1 (stereo unspecified),110.2%
16,CC(C)c1nc(C2CCCN(c3ncccn3)C2)no1 (stereo unspecified),10.51%
17,O=C(c1nc2sccn2c1-c1ncc[nH]1)N1CCCCC1,87.63%
18,CNc1cc(C(=O)NCCC2=CSC3=NCCCN23)ccn1,99.62%
19,Cc1csc(CNC(=O)N(C)Cc2ccc3c(c2)OCCO3)n1,-8.149%
20,Cc1cccc(-n2cnc(Cl)c2CO)c1,116.1%
21,Cc1cc(C(=O)Nc2ccn(CCCN3CCCC3)n2)no1,96.67%
22,Cc1nccc(CNc2cc(N3CCCC3CO)ncn2)n1 (stereo unspecified),87.89%
23,CCOCCNC(=O)c1cc(COc2cncc(Cl)c2)on1,-4.955%

row,Structure (SMILES),Percent Effect
1,CC(c1nc(C2CC2)no1)N1CCN(Cc2ccc(C#N)cc2)CC1 (stereo unspecified),26.07%
2,OC1(CN2CCCCC2)CCN(c2cc(C(F)(F)F)ccn2)C1 (stereo unspecified),106.3%
3,CSc1nc(N)cc(N2C[C@@H]3CC[C@H](C2)N(Cc2cscn2)C3=O)n1,0.1745%
4,Cc1nn(C)c(N2CCOCC2)c1CNCc1ccccc1CO,115.8%
5,O=C1N(C2CCCCC2)CCCC12CCN(S(=O)(=O)c1cccnc1)C2 (stereo unspecified),14.14%
6,CCc1nnc(N[C@H](C)c2cccc(OC)c2)o1,-47.91%
7,CCN(Cc1nc2c(cnn2C)c(=O)[nH]1)c1cccc(C)c1C,-14.78%
8,Cc1cc(NC(=O)N2CCN(C)CC2C)n(CCC#N)n1 (stereo unspecified),-16.44%
9,CC(Cn1ccnc1)NS(=O)(=O)c1ccc(F)c(Cl)c1 (stereo unspecified),-9.501%
10,O=C(CCNC(=O)c1ccoc1)Nc1ccc(F)cc1F,-4.684%
11,CCCc1nc(C)c(C(=O)NC2CCN(c3ncccn3)CC2)s1,-4.746%
12,Cc1ccc(C(=O)N(C)CCNS(C)(=O)=O)cc1Br,-2.447%
13,Cn1ccc(C(=O)NCc2ccccc2CN2CCCC2)cc1=O,88.78%
14,Cc1cc(C)nc(Nc2cccc(C3CCCN(C)C3)n2)n1.O=CO (stereo unspecified),-4.261%
15,Cc1cccc(C2(NC(=O)CCN3C(=O)CCC3=O)CCCC2)c1,-3.276%
16,CN(Cc1nc(-c2cccs2)no1)Cc1nc2c(s1)CCCC2,-10.58%
17,COc1c(CNCCNC(=O)c2ccco2)c(C)nn1C,8.194%
18,Cc1cc(C(=O)N2CCCC2)ccc1NCCO,-9.298%
19,CC(C)(C)c1ncc(C(=O)NCCn2ccnc2)s1,-7.496%
20,COc1cccc(NC(=O)N(CCO)Cc2ccsc2)c1,1.126%
21,CC1CN(CC(=O)NCc2cccs2)CCN1c1nccs1 (stereo unspecified),105.4%
22,CNS(=O)(=O)c1ccc(CN2CCCN(Cc3ccncc3)CC2)cc1,21.96%
23,O=C(N1CCOCC1)N1CCN(c2ccncc2Cl)CC1,-18.06%

row,Structure (SMILES),Percent Effect
1,CCNC(=O)N1CCCC(C(=O)c2cccc(OC(C)C)c2)C1 (stereo unspecified),17.22%
2,O=c1nc(SCc2cccnc2)c2c(n1CCO)CCCC2,8.765%
3,Cc1nc(C)n(CC2CCCN(CCC(=O)NC3CCCC3)C2)n1 (stereo unspecified),114.2%
4,CCCN1CCC(c2nc3ccc(NCc4cccnc4)cn3n2)CC1.O=C(O)C(F)(F)F.O=C(O)C(F)(F)F.O=C(O)C(F)(F)F,-17.81%
5,COc1ccc(OCc2cc(C(=O)N3CCC(O)CC3)n[nH]2)c(Cl)c1,8.523%
6,O=C(c1cccc2[nH]ncc12)N1CCCC1c1noc(C2CC2)n1 (stereo unspecified),-9.191%
7,O=C(O)C(F)(F)F.O=C(O)C(F)(F)F.O=C(O)C(F)(F)F.c1cnn(C[C@@H]2C[C@@H]3CN(CC4CC4)CC[C@@H]3N2c2nccs2)c1,119.3%
8,CCc1nsc(NC2CCCn3nc(COC)nc32)n1 (stereo unspecified),-2.766%
9,CN(C)c1ncccc1CNC(=O)NCC(c1cccs1)N(C)C (stereo unspecified),101.5%
10,Cc1cccc(OC2CCN(C(=O)NCCn3ccnc3)CC2)c1C,-9.4%
11,Cc1nn(C)c(C)c1CC(=O)N1CCC(N(C)c2cccnn2)CC1,-21.95%
12,COc1ncc(-c2nccn2C(C)CCn2cccn2)cn1 (stereo unspecified),-0.87%
13,O=C(CNCCn1cccn1)NCC1(c2ccccc2)CC1,-4.744%
14,Cc1noc(C)c1CN1CCn2cc(CNC(=O)C3CCC3)nc2C1.O=C(O)C(F)(F)F,-7.774%
15,CCCNC(=O)CNc1cc(C(=O)NCC(F)(F)F)cc(F)c1C,-0.1534%
16,CCN1CCCC1CNCc1cc2cc(C)c(C)cc2[nH]c1=O (stereo unspecified),108.5%
17,Cc1cccc(C)c1CN1C(=O)CC2(CCSC2)C1=O (stereo unspecified),-6.047%
18,CSCc1cccc(C(=O)N2CCN(CC(C)O)CC2)c1 (stereo unspecified),-7.975%
19,CN(C)c1cc(CNCc2cccc3c2OCCO3)ccn1,-14.59%
20,CC(C)Nc1nc2c(cc1C(=O)NCC1CC1)CCN(C)CC2.O=C(O)C(F)(F)F.O=C(O)C(F)(F)F,0.01551%
21,CNC(=O)c1ccc(CNC(=O)c2cc(C(C)C)n(C)n2)cc1,-0.9811%
22,COc1ccc(C(=O)N(c2ccc(OC)c(F)c2)C(C)C)cn1,3.547%
23,CCn1cc(CN2CCCn3nc(CNC(=O)C4CCC4)cc3C2)cn1,6.964%

row,Structure (SMILES),Percent Effect
1,OC1(CNc2ccc(Br)cn2)CCC1,-10.9%
2,CN(Cc1nc(Cc2cccc(C(F)(F)F)c2)no1)C1CCOCC1,106.5%
3,COc1ccc(N2CCN(CC[C@H](O)c3ccccc3)CC2=O)cc1,-22.52%
4,Cc1nc(CN2CCN(C(=O)CCc3ccco3)CC2)cs1,84.98%
5,Cc1nnc(N2CCCC3(CN(c4cccc(F)c4)CCO3)C2)o1 (stereo unspecified),-14.38%
6,CCc1c(C(=O)N2CCCC(N(C)C)C2)cnn1C(C)(C)C (stereo unspecified),105.9%
7,CC(C)(C)c1ncc(C(=O)NCCNC(=O)c2cccs2)s1,110.8%
8,CCCN1CCC(C(=O)NCCN(CC)c2ccccc2C)CC1,6.668%
9,CCc1nc(C)c(C(=O)N(C)Cc2cnn(-c3cccc(OC)c3)c2)s1,-4.854%
10,COc1cc(OC)cc(C2CCN(CC(=O)NCC(F)(F)F)C2)c1 (stereo unspecified),-9.174%
11,CC(=O)Nc1ccc(Oc2ccc(CN3CCCC3)cc2F)cc1,96.27%
12,N#Cc1ccnc(N2CCC(NCCN3CCOCC3)CC2)c1,-1.692%
13,CCC(C)(CO)NC(=O)Nc1cc2c(cc1SC)OCCO2 (stereo unspecified),-5.152%
14,CCc1nnc2n1CCN(C(=O)c1cnn(C)c1C1CC1)C2,0.7265%
15,CN(CCCNC(=O)CN1CCS(=O)(=O)CC1)c1ccccc1,9.575%
16,CCn1nc(C)c(CCNC(=O)c2cccc(-n3cccn3)c2)c1C,-5.095%
17,CC(C)c1nc(CN(C)C(=O)c2ccccc2C2CCNC2)cs1 (stereo unspecified),31.56%
18,CC(C)COc1cncc(NCCc2nnc3ccccn23)n1,6.284%
19,CCn1cnnc1C1CCN(C(=O)CC(C)n2cccc2)CC1 (stereo unspecified),-3.98%
20,Cc1ccn(-c2ccc(C(=O)N3CCCC(C(N)=O)C3)cc2)n1 (stereo unspecified),-6.024%
21,c1ccc(CN2CCOC3(CCCN(c4nccs4)C3)C2)cc1 (stereo unspecified),-0.1767%
22,Cc1oc(C)c(C(=O)N2CCCN(Cc3cscn3)CC2)c1C,2.495%
23,O=C(O)C(=O)O.c1cncc(-c2noc(C3CN(Cc4cccs4)C3)n2)c1,13.98%

row,Structure (SMILES),Percent Effect
1,O=C(NCCCn1cncn1)c1ccc(-c2ccco2)[nH]c1=O,2.326%
2,COc1ccc(CNC(=O)CN2CCc3ccccc32)cc1,5.049%
3,COc1cccc(OCCCc2cncc(C(N)=O)c2)c1,-6.464%
4,O=C(NCc1nnc2ccccn12)N1CCOC(c2ccsc2)C1 (stereo unspecified),-11.65%
5,CC(C)c1cc(C(=O)NCC2CCCN(C(C)C)C2)n(C)n1.Cl (stereo unspecified),153.6%
6,O=C(NCCO)c1coc(Cn2cnc3ccccc32)n1,-7.13%
7,CC(NC(=O)N(C)Cc1ccc2c(c1)OCO2)c1nncn1C (stereo unspecified),16.38%
8,CCn1ncnc1C(C)NC(=O)Cc1cc2c(cc1Cl)OCCO2 (stereo unspecified),1.538%
9,CCSc1ncc(-c2nccn2CCN(C)C)cn1,-18.01%
10,O=C(NCCNc1ncccn1)c1cnc(-c2ccccc2)nc1,9.369%
11,CC(C)(C)C(=O)NCCC(=O)NS(=O)(=O)c1ccc2c(c1)OCCO2,-7.979%
12,O=C(CC1CCC2(CC1)CCN(Cc1ccncc1)CC2)N1CCCC1.O=C(O)C(F)(F)F,108.9%
13,COCCN(C/C=C/c1ccccc1)Cc1nccs1,-13.78%
14,Cc1ccc(CN2C[C@H]3CN(Cc4ccccc4Cl)CCN3C2=O)cc1,5.801%
15,CC(C)Cc1cc(-c2cc(-c3ccc[nH]3)nc(N)c2C#N)n[nH]1,126.8%
16,CCNc1cc2c(nn1)CCN(C(=O)C1Cc3ccccc3O1)C2 (stereo unspecified),-6.016%
17,O=S(=O)(c1cccnc1)N1CCN(CC(O)c2cccs2)CC1 (stereo unspecified),-0.3613%
18,CCCc1noc(CN2CCC(N(C)Cc3nnc(C4CC4)o3)C2)n1 (stereo unspecified),109.8%
19,CS(=O)(=O)N1CCOC2(CCN(c3nccs3)CC2)c2ccccc21,-2.369%
